Shown are actives, neighbours in structure and some others; about 11% of the full set was active somewhere.
JMJD2A Tudor = JMJD2A Tudor domain (human) inhibition; AlphaScreen JMJD2A-Tudor / H3K4me3 peptide binding; O75164; Potency, µM (doses to about 114 µM), without a hit: top-dose activity change, negative = inhibition, most hits filed as inhibitors; 390,000 compounds, 4.4% hits; also: % is scaled to controls: 0 for no effect and ±100 for the full control effect; nearly all actives have a fitted effect of over 50% in size
G9a inh = inhibitors of human histone lysine methyltransferase G9a | G9a H3K9 monomethylation, AlphaScreen, 2 h | Potency, µM (highest dose often 102 µM), without a hit: top-dose activity, negative = inhibition, hits mostly inhibitors | 350,000 compounds, 8.8% hits | AID 504332; also: % is scaled to controls: 0 for no effect and ±100 for the full control effect; nearly all actives have a fitted effect of over 75% in size
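Step 1: enzyme (final 20 nM) with compound, 15 min RT. Step 2: substrate peptide 500 nM and SAM 20 uM, 2 h RT. Step 3: anti-H3K9me1 antibody and AlphaScreen beads, 10 min, then plate read.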
VDR inh = blocks the human vitamin D receptor. VDR-SRC2-3 peptide fluorescence polarization, 2 h. Potency, µM, without a hit: max response, negative = inhibition, actives largely listed as inhibitors. 400,000 compounds, 0.93% hits; also: % is scaled to controls: 0 for no effect and ±100 for the full control effect
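After 23 nl compound addition and a short centrifugation, plates sat for 2 hours at ambient temperature; polarization of fluorescence then indicated loss of VDR binding to peptide SRC2-3.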
HP1b binding inh = HP1-beta chromodomain-methylated histone interaction inhibition; 390,000 compounds, 0.56% hits; P83916; Potency, µM (top dose mostly 114 µM), inactives show at the highest dose activity change, negative = inhibition, most hits filed as inhibitors; AlphaScreen HP1-beta / biotin-H3K9me3 peptide binding; also: nearly all actives have a fitted effect of over 70% in size
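HP1-beta protein (50 nM final) preincubated 30 min at room temperature with biotinylated H3(1-18)K9me3 peptide (50 nM) in PBS pH 7.4, 0.01% Tween-20, then compound added for 30 min. AlphaScreen streptavidin donor/nickel chelate acceptor beads (10 ug/mL final), 30 min dark, luminescence read.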
PLK1 PBD block = blocks phosphopeptide binding to human PLK1 polo-box domain; Potency, µM, for the others: max response, negative = inhibition, most hits filed as inhibitors; P53350; Plk1 PBD binding of FITC phosphopeptide, fluorescence polarization; 360,000 compounds, 2.8% hits; also: series mostly up to about 57 µM; % is scaled to controls: 0 for no effect and ±100 for the full control effect; nearly all actives have a fitted effect of over 65% in size
BAZ2B inh = inhibitors of human BAZ2B bromodomain; 360,000 compounds, 4.4% hits; Q9UIF8; AID 504333; Potency, µM (series often up to 114 µM), inactives show at the top dose activity change, negative = inhibition, actives largely listed as inhibitors; AlphaScreen BAZ2B-H3K14Ac peptide displacement; also: % is scaled to controls: 0 for no effect and ±100 for the full control effect; nearly all actives have a fitted effect of over 60% in size
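AlphaScreen displacement of biotin-H3(5-23)K14Ac peptide (50 nM final) from BAZ2B (50 nM final) in PBS pH 7.4, 0.01% Tween-20; complex preformed 30 min RT, then compounds (top 110 uM) 30 min RT, beads 20 min dark.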
* marks the source's active call; other numbers are inactive results; ? = inconclusive; . = not tested or not shown; ! = a repeat was not active; [ ] = remark or other dose. Calls follow the shape of the dose curve; as a rule, active = well fitted curve in the direction sought with a large enough effect; inconclusive = small, poorly fitted or top-dose-only effect, or another doubt; inactive = no such curve, though single readings can be large; an effect the other way counts as inactive or inconclusive. Potency is read from the fitted curve at half-maximal effect.

SMILES | JMJD2A Tudor | G9a inh | VDR inh | HP1b binding inh | PLK1 PBD block | BAZ2B inh
Cc1ccccc1OCCC(=O)N1CCN(S(=O)(=O)c2ccc(Cl)cc2)CC1 | -17.9% | 44.7µM* | -0.8% | 34.3% | -1.2% | -27.8%
CCn1c(CSc2nc3ccccc3s2)nc2ccccc21 | -8.3% | 10µM* | -5.2% | 31.1% | -4.6% | -2.9%
COCCN(Cc1nc2ccccc2c(=O)[nH]1)C(=O)COc1ccccc1-c1ccccc1 | -13.1% | 1.0%[0.501 µM] | 7.1% | 16.8% | 6.5% | -14.5%
c1ccc(CC2CCN(Cc3ccccn3)CC2)cc1 | 7.94µM* | . | -5.1% | ? | 2.2% | 50.1µM*
CS/C(=N\S(=O)(=O)c1cccs1)NC(=O)CSc1nc2ccccc2s1 | ? | ? | ? | 39.9% | 10.6µM* | ?
COC(=O)CSc1nc(C)cc(C)n1 | 14.1µM* | -0.9% | ? | -10.4% | 7.52µM* | -15.3%
COCCC(=O)N1CCC(Oc2ccc(C(=O)N3CCCC(OC)C3)cc2)CC1 (stereo not given) | -22.6% | 29.2% | -11.9% | 11.9% | 26.7µM* | 2.0%
CC(C)(CS(=O)(=O)[O-])NC(=O)CC[N+](C)(C)CCO | 3.16µM* | ? | -3.9% | 8.91µM* | -17.7% | 2.82µM*
Cc1ccc(C(=O)N2CCN(c3ccc(C(F)(F)F)cn3)CC2)cc1 | -8.1% | 2.8% | -2.3% | 32.7% | 0.5% | 2.1%
Cc1ccc(NC(=O)Cn2nc(C)cc2C)cc1 | -5.0% | -11.1%[59 µM] | -11.6% | 22.6% | -5.9% | 4.3%
CNC(=O)[C@H]1O[C@@H](n2cnc3c(NCc4cccc(I)c4)nc(Cl)nc32)[C@H](O)[C@@H]1O | -25.9% | -5.3%[59 µM] | -9.4% | 22.5% | 0.5% | -0.8%
CN=c1scc(-c2ccccc2F)n1/N=C/c1ccc[nH]1 | 50.1µM* | 17.8µM* | 29.9% | 39.8µM* | -3.2% | 31.6µM*
Cn1nc([N+](=O)[O-])nc1Sc1nnc(-c2ccccc2)o1 | -12.3% | 1.6%[59 µM] | -8.7% | 25.1% | -7.3% | 0.9%
CCOC(=O)C1=C(CC)Nc2ccccc2N=C1NC(=O)c1ccc(S(=O)(=O)N2CCOCC2)cc1 | -10.0% | 12.4% | 0.0% | 57.2% | 4.1% | -16.1%
CS(=O)(=O)N(CC(=O)Nc1ccccc1-c1ccccc1)c1ccccc1 | -14.6% | -3.1%[59 µM] | 12.1% | -1.1% | -11.1% | ?
O=C1c2ccccc2C(=O)N1c1nccs1 | -9.7% | . | -1.9% | 10.5%[57 µM] | 6.7% | .
O=C(O)c1ccc(N/N=C/C=C/c2ccc([N+](=O)[O-])o2)cc1 | 44.7µM* | 31.6µM* | ? | ? | -12.8% | 39.8µM*
COC(=O)Cn1c(=O)c2cccn2c2ccc(F)cc21 | 4.0% | 5.6%[59 µM] | -2.3% | 47.8% | . | 6.1%
O=C(NC(=S)Nc1ccc(Cc2ccncc2)cc1)c1ccc(F)cc1 | -15.0% | ? | -2.8% | -11.9% | -12.0% | .
COc1ccc(OC)c(C2C(C(C)=O)=C(O)C(=O)N2Cc2cccnc2)c1 (stereo not given) | -9.5% | ? | -10.4% | 26.9% | -11.8% | ?
Cc1cc(C)nc(SCC(=O)Nc2ccccc2[N+](=O)[O-])n1 | -3.6% | 8.0% | -3.3% | -3.0% | -6.0% | -25.1%
Cc1c(C)n(CC(O)CNc2ccccc2)c2ccccc12 (stereo not given) | 25.1µM* | 12.6µM* | -16.2% | ? | 6.5% | 25.1µM*
O=c1c2ccccc2sn1-c1nccs1 | 5.62µM* | 1.41µM* | 3.98µM* | ? | 2.38µM* | 5.01µM*
CN1C(=O)c2ccc(NC(=O)c3c(C(=O)O)cccc3[N+](=O)[O-])cc2C1=O | -8.0% | 39.8µM* | 4.9% | 16.4% | -14.3% | 2.0%
COCCNC(=O)CC(NS(=O)(=O)c1ccc(NC(C)=O)cc1)C(C)C (stereo not given) | 3.8% | -3.3%[12.7 µM] | -5.2% | 28.2% | -8.4% | -2.0%
SMILES | JMJD2A Tudor | G9a inh | VDR inh | HP1b binding inh | PLK1 PBD block | BAZ2B inh
C[N+]1=C(/C=C/Nc2ccccc2Cl)C(C)(C)c2ccccc21 | ? | 7.94µM* | -14.1% | -21.3% | -11.5% | -34.3%
Cc1cc(=O)[nH]c2nnc(SCc3ccccc3F)n12 | -8.4% | 15.1%[59 µM] | 6.2% | 20.4% | . | -3.8%
COc1ccc(NC(=O)C(=O)Nc2cccc3cccnc23)cc1OC | -18.8% | . | -20.6% | 34.1% | -9.9% | -6.6%
CCOC(=O)N1CCN(C2=C(NS(=O)(=O)c3ccccc3)C(=O)c3ccccc3C2=O)CC1 | ? | 35.5µM* | ? | ? | -23.5% | 31.6µM*
COc1ccc(NC(=O)CCc2nnc3ccc(N4CCC5(CC4)OCCO5)nn23)cc1 | -6.9% | 13.4% | -18.8% | 41.7% | -17.5% | -1.0%
COc1ccc(OCC(=O)N2CCN(C(=O)c3cc(OC)c(OC)c(OC)c3)CC2)cc1 | -20.6% | -37.8%[59 µM] | -18.1% | 42.1% | . | 2.5%
Cc1ccc(NC2=C/C(=N/S(=O)(=O)c3cccs3)c3ccccc3C2=O)cc1 | -28.0%[57.1 µM] | 2.82µM* | -1.6% | ? | -5.6% | ?
c1ccc(-c2nnc(SCc3nc4ccccc4[nH]3)n2Cc2ccco2)cc1 | 31.6µM* | . | -4.3% | 2.0% | -8.5% | -7.3%
Fc1ccccc1-c1ccc(-c2nc3ccc(Cl)cn3c2Nc2ccc(Cl)cc2)o1 | 44.7µM* | . | ? | ? | . | .
COc1cccc(N2CCN(c3ccc4nnc(CCC(=O)Nc5ccc(F)cc5)n4n3)CC2)c1 | -9.7% | 55.9% | -17.8% | 13.6% | -9.3% | -26.7%
O=C(c1cc(-c2ccc(Br)cc2)nc2ccccc12)N1CCN(c2ccccc2O)CC1 | ? | 50.1µM* | 0.4% | -17.7% | -7.0% | -12.2%
COc1cc(-c2cc(C(=O)Nc3ccccc3N3CCOCC3)c3ccccc3n2)cc(OC)c1OC | -23.8% | 0.5% | -10.3% | 31.4% | -4.6% | -16.3%
O=C(Nc1ccccc1N1CCCC1)C1CCN(S(=O)(=O)c2cccc(C(F)(F)F)c2)CC1 | ? | 14.1µM* | 8.0% | 42.8% | -1.8% | ?
O=C(Cc1c(O)c2ccccc2[nH]c1=O)NCc1ccccc1F | -5.0% | 70.8µM* | 2.0% | 17.5% | -2.5% | -1.7%
COc1cc2c(cc1CN1CCN(C(=O)c3cc(OC)c(OC)c(OC)c3)CC1)OCO2 | 25.1µM* | 11.2µM* | 7.6% | -38.3% | -1.2% | 56.2µM*
COc1ccccc1N1CCN(/N=C/c2cccc(OC)c2O)CC1 | ? | -3.3% | -9.3% | 7.6% | 0.9% | ?
CC1CN(CCCCSc2ccc(Cl)cc2)CC(C)O1 (stereo not given) | 17.8µM* | 22.4µM* | -16.1% | ? | -11.4% | ?
COc1ccc(Nc2ccccc2N)cc1 | 44.7µM* | 15.8µM* | -29.9% | ? | 6.4% | 35.5µM*
Cc1cc2c(s1)c1cnn(Cc3ccc(-n4cncn4)cc3)c(=O)c1n2C | -23.3% | . | . | . | . | .
S=C(NCC1CCCO1)N1CCN(Cc2ccccc2)CC1 (stereo not given) | 0.891µM* | 15.8µM* | 16.5% | 20µM* | -9.3% | 20µM*
Fc1ccc(CSc2nnc(-c3cccnc3)n2Cc2ccco2)cc1 | -18.0% | 50.1µM* | -12.5% | 9.3% | -16.1% | 4.4%
CC(=O)c1nc(N2C(=O)CC(Cc3cc(C)cc(C)c3)C2=O)sc1C (stereo not given) | -13.6% | 44.7µM* | -13.7% | 22.3% | -13.1% | -26.2%
CC(C)Cn1c(N)c(C(=O)COC(=O)c2ccccc2C(=O)c2ccccc2)c(=O)n(C)c1=O | -15.6% | . | 37.9% | 11.7% | 5.5% | .

Source: PubChem
